Assay results as given in PMC7819943, “Rice protein-binding microarrays: a tool to detect cis-acting elements near promoter regions in rice”.
Whole data set: some 39,000 sequences, median “fluorescence intensity (a.u.)” near 4,300, cut for the highest 2% near 39,000. Many of the other results were omitted from the sample, so the highest values are more common in it than they were.

Biological target: T1, OsSMF1 (Oryza sativa, UniProt Q6ZLB0 1-436)
T1 sequence: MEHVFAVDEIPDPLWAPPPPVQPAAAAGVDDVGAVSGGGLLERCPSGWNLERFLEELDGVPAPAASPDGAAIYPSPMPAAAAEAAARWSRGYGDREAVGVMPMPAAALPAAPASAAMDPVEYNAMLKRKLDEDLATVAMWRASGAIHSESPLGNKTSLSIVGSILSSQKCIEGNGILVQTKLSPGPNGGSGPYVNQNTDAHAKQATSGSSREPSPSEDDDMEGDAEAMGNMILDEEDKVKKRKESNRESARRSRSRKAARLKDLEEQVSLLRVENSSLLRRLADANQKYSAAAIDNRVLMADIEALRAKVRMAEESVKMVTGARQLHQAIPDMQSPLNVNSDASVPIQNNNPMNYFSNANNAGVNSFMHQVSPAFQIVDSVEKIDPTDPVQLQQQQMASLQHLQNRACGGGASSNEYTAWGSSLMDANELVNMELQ
Experiment: protein-binding microarray (RPBM); PBS, 2% BSA, 51.3 ng/ul salmon testes DNA, 50 uM zinc acetate, 200 nM TF, 25 C, 1 h; high values mean tight binding
Details: protein: recombinant; tags: N-terminal polyhistidine and DsRed monomer fusion (pET32a); chain copies: 2; label: CyDye5-dUTP incorporated in the synthesized complementary strand; 3' TTTTT single-stranded linker to array surface; dsDNA, one strand shown
How it was run: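 Per-feature fluorescence intensity (arbitrary units), read on an Axon 4000B scanner, is the binding signal. Transcription factors carrying an N-terminal polyhistidine tag and DsRed fusion were expressed in E. coli BL21-CodonPlus and purified on Ni–NTA. A custom Agilent array, made double-stranded by primer extension with Cy5-dUTP and blocked with 2% BSA, was incubated with 200 nM protein in PBS, 2% BSA, salmon testes DNA and 50 µM zinc acetate at 25 °C for 1 h and then washed.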

Sequence | binding signal
AGCCAGCCCAAAAGCCACGCCGTCCACTCCATCTCCGCCTCGGAGTCACCTAGTGCAG | 48000 fluorescence intensity (a.u.)
AAAAGCCCACCACCACCCAACCCGCCCAACGCCACGTCACCGGAGTCACCTAGTGCAG | 24800 fluorescence intensity (a.u.)
GCCGCCGCCGCCGCCGCCGCTGACGAGGAGCAGAAGGTGGCGGAGTCACCTAGTGCAG | 4310 fluorescence intensity (a.u.)
TCCAAATCCTATGAAATTCCTATGGAAATCCACGTTGCATCGGAGTCACCTAGTGCAG | 7670 fluorescence intensity (a.u.)
ATATAAATAGGTTTCGAGGTAGAATATCAAAACAAGGATGCGGAGTCACCTAGTGCAG | 39300 fluorescence intensity (a.u.)
TTGTGGTACGATACTAGTACTACTAGTAGACTAGTAGCAGCGGAGTCACCTAGTGCAG | 3260 fluorescence intensity (a.u.)
CCCACCTTTCAAATTCCACGTCCGCCAATAATATTATTACCGGAGTCACCTAGTGCAG | 6710 fluorescence intensity (a.u.)
ATAGAGATCACAGTCACACACATATGGCCTGTGCATTTACCGGAGTCACCTAGTGCAG | 3720 fluorescence intensity (a.u.)
GGCAACAACGGCCTCCACCGCCATCACTCCGGCACCCTCACGGAGTCACCTAGTGCAG | 52200 fluorescence intensity (a.u.)
CCACCATGGCATGCCACGTCAACACACAGAGTGGGTTGGACGGAGTCACCTAGTGCAG | 17900 fluorescence intensity (a.u.)
GCTCCCTCAGCCGTGGCACGTGTTCACAAGCCGTGACCAGCGGAGTCACCTAGTGCAG | 4570 fluorescence intensity (a.u.)
ATTTAGTGCTAAATATGTAGTTTCATGATACATCATGTTACGGAGTCACCTAGTGCAG | 3850 fluorescence intensity (a.u.)
CTCCATTTTCTCCGGTTTTCGCCGCAGAGTAGGAGCTGAACGGAGTCACCTAGTGCAG | 21400 fluorescence intensity (a.u.)
TTTGCCACTGTCCTACTAGATCTTGGTCTTATTTGAGAAGCGGAGTCACCTAGTGCAG | 3550 fluorescence intensity (a.u.)
TTTGCGATGCTGACTGGTCTGAGAGCCTTGATCCGATGGTCGGAGTCACCTAGTGCAG | 44800 fluorescence intensity (a.u.)
AAAACACAGGAATGGTCGTTTGATTGGAGCGCAGGAGAAACGGAGTCACCTAGTGCAG | 64900 fluorescence intensity (a.u.)
GCAATGCATTTCAAATTCAGGACCCCATAGAGAAATCAACCGGAGTCACCTAGTGCAG | 29200 fluorescence intensity (a.u.)
GCGGCTTCTCGCCGGCGGCGACCACCACCCGTCACCCACCCGGAGTCACCTAGTGCAG | 3380 fluorescence intensity (a.u.)
TGGCCATCGCCTACGGTGAGCAGTCATCGTCGTCCATCCGCGGAGTCACCTAGTGCAG | 4090 fluorescence intensity (a.u.)
GAGCTCCACCTCCTCGCGTGCCCACGCCATCCATGGCTTCCGGAGTCACCTAGTGCAG | 4500 fluorescence intensity (a.u.)
CCTAATTAATCCATAATTATCAAAAGTTTACTGTAGCATCCGGAGTCACCTAGTGCAG | 27800 fluorescence intensity (a.u.)
AAAATCATACGAACGGAAAAGCAAAAGATAGAAGCCAAAACGGAGTCACCTAGTGCAG | 16500 fluorescence intensity (a.u.)

Sequence | binding signal
CACCAGGCACCGACTGCCGTAGTGTCACCGGCCACAGTGCCGGAGTCACCTAGTGCAG | 3220 fluorescence intensity (a.u.)
GCGCTGACGTGTCGCTATCCTACTGGAACACACCACGTCACGGAGTCACCTAGTGCAG | 46500 fluorescence intensity (a.u.)
AGGGTTATAATTAGATGGGTAGTGGAGGTAGGTAAGAAAACGGAGTCACCTAGTGCAG | 4130 fluorescence intensity (a.u.)
AAAGCCTCGCCGCCATCTCTCTCCACCACCCAAAATTTCTCGGAGTCACCTAGTGCAG | 35600 fluorescence intensity (a.u.)
GTTCTGTCTTAACCTGCTTTCATATTAATTGTTAAAGTTGCGGAGTCACCTAGTGCAG | 3280 fluorescence intensity (a.u.)
GTAAGTTGAATGATGTCATATATTTAATTTTACGGTAAGTCGGAGTCACCTAGTGCAG | 6940 fluorescence intensity (a.u.)
ACCCACACCTCGTCCCCGTCACCTCCTATATCATCGTCATCGGAGTCACCTAGTGCAG | 6470 fluorescence intensity (a.u.)
GAGCAGTAATGCGTGTGCGGCGATTGGCACGTGCATGGTGCGGAGTCACCTAGTGCAG | 3780 fluorescence intensity (a.u.)
GAAGTGGCGGCCCTTGGCGGAGAGAATGGCATGGCGAGAGCGGAGTCACCTAGTGCAG | 65100 fluorescence intensity (a.u.)
CTTGTTTGATCAAACCGATGCGACGCAGAGAGAGAGAGGTCGGAGTCACCTAGTGCAG | 39400 fluorescence intensity (a.u.)
TGGTTGTATTAGGTTAATAAGCCACGTCAGTGAAAAGCACCGGAGTCACCTAGTGCAG | 16100 fluorescence intensity (a.u.)
CAATCCAACCGTCGTCGCGCCGCACACCGGCCACCCACCCCGGAGTCACCTAGTGCAG | 20700 fluorescence intensity (a.u.)
CTTTGGCTTTTAGCCATAGACTTTGATCCATGAGTTAGAACGGAGTCACCTAGTGCAG | 40900 fluorescence intensity (a.u.)
GCGGTCGGGCCGGCCCAGGAAATACCAGGCGACGTGGCGGCGGAGTCACCTAGTGCAG | 8410 fluorescence intensity (a.u.)
TGATTGTGACACTAGCACGACGCACTTTCCTCTATATACACGGAGTCACCTAGTGCAG | 3630 fluorescence intensity (a.u.)
CAACCAATCAATCACATACGTGGACAACTGCAGAAAATGCCGGAGTCACCTAGTGCAG | 5610 fluorescence intensity (a.u.)
ATCGCGCATCCACTCCACACCACACGCTTCACTGGTTCCGCGGAGTCACCTAGTGCAG | 3870 fluorescence intensity (a.u.)
CACACAGCCGCCCTTGCCGACCGCCACCGCCGCAACCGCACGGAGTCACCTAGTGCAG | 3300 fluorescence intensity (a.u.)
GGGTCATATAGAGACGACGATCAAATTTACCTTATTTTAACGGAGTCACCTAGTGCAG | 3240 fluorescence intensity (a.u.)
TTCAGGTGATGAGTCAATGGAGGAGGATGTCATGGAGATTCGGAGTCACCTAGTGCAG | 4750 fluorescence intensity (a.u.)
ACTACAAATAGATCGAACAGAAACAGAGCATCACGACGACCGGAGTCACCTAGTGCAG | 40300 fluorescence intensity (a.u.)
